Results: PubChem BioAssay (Tox21)
Inconclusive results are not listed. Activity calls are given as the source filed them. Unless noted, calls come from the whole dose curve.

Assays:
[1] = Nuclear factor erythroid 2-related factor 2/antioxidant responsive element (Nrf2/ARE) small molecule agonists: qHTS cell viability counter screen in human keratinocytes (AID 1919968; active = well fitted curve in the direction sought with a large enough effect in the repeat runs; an effect the other way counts as inactive or inconclusive; note: nearly all actives have a fitted effect of over 55% in size)
Method in brief: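 Parallel cytotoxicity read: KeratinoSens HaCaT cells, compound treatment 23 h, viability by CellTiter-Fluor fluorescence 1 h post-reagent.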

[2] = Nuclear factor erythroid 2-related factor 2/antioxidant responsive element (Nrf2/ARE) small molecule agonists: luciferase reporter gene qHTS assay in human keratinocytes (AID 1919969); note: nearly all actives have a fitted effect of over 35% in size; note: potency is the fitted concentration of half-maximal effect
[3] = biological target: Gonadotropin-releasing hormone receptor (Homo sapiens) (UniProt P30968); experiment: Human gonadotropin-releasing hormone receptor (GnRHR) small molecule agonists, calcium flux assay in GnRHR-HEK293 cells (AID 1920063); note: nearly all actives have a fitted effect of over 35% in size
Sequence of Gonadotropin-releasing hormone receptor (Homo sapiens) (P30968 whole entry, looked up): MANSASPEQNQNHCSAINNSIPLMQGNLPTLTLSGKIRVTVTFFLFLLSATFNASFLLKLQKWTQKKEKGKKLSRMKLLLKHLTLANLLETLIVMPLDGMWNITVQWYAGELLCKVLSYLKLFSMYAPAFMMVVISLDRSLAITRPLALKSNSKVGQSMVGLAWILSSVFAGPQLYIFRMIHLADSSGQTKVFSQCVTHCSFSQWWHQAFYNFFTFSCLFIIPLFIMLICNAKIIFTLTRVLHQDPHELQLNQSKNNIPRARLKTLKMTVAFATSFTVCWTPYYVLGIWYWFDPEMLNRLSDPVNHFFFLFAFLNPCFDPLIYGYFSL
Method in brief: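 Calcium flux, agonist mode, human GnRHR stably integrated in HEK293; dye 1 h at 37 C before compound; Ex/Em=480/540 kinetic read, 3 min; 15 concentrations, triplicate.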

[4] = biological target: KiSS-1 receptor (Homo sapiens) (UniProt Q969F8); experiment: Human kisspeptin (KISS1R) small molecule agonists, calcium flux assay in KISS1R-HEK293 cells (AID 1920064; active = well fitted curve in the direction sought with a large enough effect in the repeat runs; an effect the other way counts as inactive or inconclusive)
Sequence of KiSS-1 receptor (Homo sapiens) (Q969F8 whole entry, looked up): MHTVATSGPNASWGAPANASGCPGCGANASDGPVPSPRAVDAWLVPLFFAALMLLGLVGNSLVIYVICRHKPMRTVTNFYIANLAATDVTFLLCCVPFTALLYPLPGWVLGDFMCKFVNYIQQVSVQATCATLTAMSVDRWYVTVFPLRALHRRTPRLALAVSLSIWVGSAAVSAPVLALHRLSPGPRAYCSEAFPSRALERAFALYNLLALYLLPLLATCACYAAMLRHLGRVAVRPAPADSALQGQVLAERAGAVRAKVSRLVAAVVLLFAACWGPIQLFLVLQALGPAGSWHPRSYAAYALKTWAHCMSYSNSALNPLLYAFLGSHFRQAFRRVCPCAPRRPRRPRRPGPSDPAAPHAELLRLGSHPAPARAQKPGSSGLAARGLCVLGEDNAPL
Method in brief: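 Triplicate 15-concentration series were applied to dye-loaded human KISS1R HEK293 cells, and agonist-evoked calcium fluorescence was captured for 3 min.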

[5] = G protein-coupled receptor (GPCR) small molecule agonists, calcium flux assay: HEK293 wild type cell line counter screen (AID 1920065)
Method in brief: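 Non-specific calcium responders were flagged by adding DMSO-dissolved compounds to dye-loaded cells and reading 480/540 nm fluorescence each second for 3 min; ATP served as positive control.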

[6] = p53 small molecule agonists, cell-based qHTS assay with human liver microsomes: qHTS cell viability counter screen (AID 1963579); note: nearly all actives have a fitted effect of over 45% in size
Method in brief: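 Viability of p53RE-bla cells is measured as CellTiter-Glo luminescence following a 16 h, 37 C incubation with compound, liver microsomes from human donors and NADPH.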

[7] = p53 small molecule agonists, cell-based qHTS assay with rat liver microsomes: qHTS cell viability counter screen (AID 1963580); note: nearly all actives have a fitted effect of over 45% in size
Method in brief: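 Cytotoxicity counter screen: intracellular ATP measured by CellTiter-Glo luminescence in the same wells as the beta-lactamase reporter read, on HCT-116 p53RE-bla cells exposed 16 h at 37 C to compounds with rat liver microsomes and NADPH, each 0.5 mg/mL final.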

[8] = p53 small molecule agonists, cell-based qHTS assay: qHTS cell viability counter screen (AID 1963581); note: nearly all actives have a fitted effect of over 45% in size
Method in brief: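 Multiplexed with the reporter read, a CellTiter-Glo step (30 min, room temperature) gauges ATP-based viability of HCT-116 p53RE-bla cells after 16 h compound incubation at 37 C.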

[9] = biological target: 5-hydroxytryptamine receptor 2A (Homo sapiens) (UniProt P28223); experiment: 5-hydroxytryptamine receptor 2A (HTR2A) small molecule antagonists, cell-based qHTS assay (AID 1963586); note: nearly all actives have a fitted effect of over 45% in size; note: potency is the fitted concentration of half-maximal effect
Sequence of 5-hydroxytryptamine receptor 2A (Homo sapiens) (P28223 whole entry, looked up): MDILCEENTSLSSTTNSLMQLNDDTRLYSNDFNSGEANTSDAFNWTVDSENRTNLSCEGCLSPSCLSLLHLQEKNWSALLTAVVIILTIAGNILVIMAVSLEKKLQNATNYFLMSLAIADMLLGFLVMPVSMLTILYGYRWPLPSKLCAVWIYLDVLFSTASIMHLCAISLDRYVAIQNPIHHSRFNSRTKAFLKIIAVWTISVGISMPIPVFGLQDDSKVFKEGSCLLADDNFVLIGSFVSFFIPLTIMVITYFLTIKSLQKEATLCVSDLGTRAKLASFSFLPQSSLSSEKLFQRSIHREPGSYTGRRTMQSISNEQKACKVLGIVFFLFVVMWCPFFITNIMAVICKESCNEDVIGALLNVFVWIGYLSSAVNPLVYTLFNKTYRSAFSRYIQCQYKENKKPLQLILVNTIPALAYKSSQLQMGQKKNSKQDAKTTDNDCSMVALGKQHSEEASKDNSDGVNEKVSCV
Method in brief: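 CHO cells stably expressing human HTR2A were plated for 18 h at 37 C, then loaded with calcium dye for 1 h. Compounds were preincubated 5 min at room temperature before DOI (4 nM solution) was added. Kinetic fluorescence was read for 3 min.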

[10] = biological target: 5-hydroxytryptamine receptor 2A (Homo sapiens) (UniProt P28223); experiment: 5-hydroxytryptamine receptor 2A (HTR2A) small molecule agonists, cell-based qHTS assay (AID 1963587); note: nearly all actives have a fitted effect of over 30% in size
Method in brief: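 CHO cells stably expressing human HTR2A, plated 18 h, loaded with calcium dye 1 h at 37 C. Agonist mode: compounds added and intracellular calcium fluorescence recorded kinetically for 2 min at 1 sec intervals.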

[11] = biological target: Muscarinic acetylcholine receptor M1 (Homo sapiens) (UniProt P11229); experiment: Cholinergic receptor muscarinic 1 (CHRM1) small molecule agonists, cell-based qHTS assay (AID 1963589); note: nearly all actives have a fitted effect of over 35% in size
Sequence of Muscarinic acetylcholine receptor M1 (Homo sapiens) (P11229 whole entry, looked up): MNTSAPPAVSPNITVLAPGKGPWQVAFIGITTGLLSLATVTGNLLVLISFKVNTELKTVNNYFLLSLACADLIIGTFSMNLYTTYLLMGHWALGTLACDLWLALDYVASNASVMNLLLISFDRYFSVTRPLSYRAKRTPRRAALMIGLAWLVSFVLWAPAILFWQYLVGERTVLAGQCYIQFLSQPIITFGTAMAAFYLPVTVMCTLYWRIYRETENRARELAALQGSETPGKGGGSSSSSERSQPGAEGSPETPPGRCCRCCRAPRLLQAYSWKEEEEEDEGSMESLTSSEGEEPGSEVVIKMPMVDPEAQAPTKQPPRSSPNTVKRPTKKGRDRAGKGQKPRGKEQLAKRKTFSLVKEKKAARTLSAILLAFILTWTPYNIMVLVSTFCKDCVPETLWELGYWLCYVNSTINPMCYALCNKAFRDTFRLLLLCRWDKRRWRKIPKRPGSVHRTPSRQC
Method in brief: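 qHTS, 15-point titration, 3 independent runs: compounds pin-transferred onto dye-loaded CHRM1-CHO cells (human M1), calcium fluorescence followed every second to detect agonism.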

[12] = cAMP Responsive Elements (CRE) small molecule agonists, cell-based qHTS assay (AID 1963590)
Method in brief: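 Quantitative HTS for CRE agonists: HEK 293T CRE-bla cells, overnight plating, 3 h compound incubation at 37 C/5% CO2, then 2 h room-temperature LiveBLAzer B/G FRET substrate loading.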

[13] = cAMP Responsive Elements (CRE) small molecule antagonists, cell-based qHTS assay (AID 1963591; active = well fitted inhibition curve with a large enough effect in the signal ratio in the repeat runs, not every such curve was filed as active; the % refers to the signal ratio)
Method in brief: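 Fluorescence intensity from cleaved LiveBLAzer B/G substrate (2 h, room temperature) quantified CRE-bla activity in HEK 293T cells exposed 3 h to compound with 0.25 uM final NKH477.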

[14] = biological target: Beta-2 adrenergic receptor (Homo sapiens) (UniProt P07550); experiment: Adrenergic beta2 receptor (ADRB2) small molecule antagonists, cell-based qHTS assay (AID 1963592); note: series mostly up to about 92 µM; nearly all actives have a fitted effect of over 50% in size
Sequence of Beta-2 adrenergic receptor (Homo sapiens) (P07550 whole entry, looked up): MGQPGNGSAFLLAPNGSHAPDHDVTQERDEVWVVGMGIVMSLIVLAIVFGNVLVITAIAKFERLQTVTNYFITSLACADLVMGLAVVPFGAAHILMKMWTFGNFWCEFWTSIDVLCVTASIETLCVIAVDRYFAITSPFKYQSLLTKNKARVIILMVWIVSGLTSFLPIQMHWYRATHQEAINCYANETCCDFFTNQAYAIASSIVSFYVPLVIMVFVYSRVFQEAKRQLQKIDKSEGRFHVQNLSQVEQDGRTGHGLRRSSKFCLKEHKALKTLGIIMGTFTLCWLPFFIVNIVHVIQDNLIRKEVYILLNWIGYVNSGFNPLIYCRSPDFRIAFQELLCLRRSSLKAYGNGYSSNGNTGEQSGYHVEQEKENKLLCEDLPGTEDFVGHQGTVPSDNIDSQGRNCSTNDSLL
Method in brief: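 Assay format: CHO-ADRB2 cells, 18-20hr seeding at 37C/5% CO2, then compound plus 1nM isoproterenol agonist mix for 0.5hr RT. Homogeneous time-resolved fluorescence cAMP detection after 1hr, expressed as 665/615 nm ratio.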

[15] = biological target: Beta-2 adrenergic receptor (Homo sapiens) (UniProt P07550); experiment: Adrenergic beta2 receptor (ADRB2) small molecule agonists, cell-based qHTS assay (AID 1963593);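 note: CHO cells stably overexpressing human ADRB2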
Method in brief: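 CHO cells stably over-expressing ADRB2 were plated overnight at 37C, then dosed with compounds plus a stimulation mix containing 100uM IBMX and 25uM Ro-20-1724 for 0.5hr at room temperature. cAMP was measured by HTRF competition, 1hr.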

[16] = biological target: D(2) dopamine receptor (Homo sapiens) (UniProt P14416); experiment: Dopamine D2 receptor (DRD2) small molecule agonists, cell-based qHTS assay (AID 1963594); note: nearly all actives have a fitted effect of over 35% in size
Sequence of D(2) dopamine receptor (Homo sapiens) (P14416 whole entry, looked up): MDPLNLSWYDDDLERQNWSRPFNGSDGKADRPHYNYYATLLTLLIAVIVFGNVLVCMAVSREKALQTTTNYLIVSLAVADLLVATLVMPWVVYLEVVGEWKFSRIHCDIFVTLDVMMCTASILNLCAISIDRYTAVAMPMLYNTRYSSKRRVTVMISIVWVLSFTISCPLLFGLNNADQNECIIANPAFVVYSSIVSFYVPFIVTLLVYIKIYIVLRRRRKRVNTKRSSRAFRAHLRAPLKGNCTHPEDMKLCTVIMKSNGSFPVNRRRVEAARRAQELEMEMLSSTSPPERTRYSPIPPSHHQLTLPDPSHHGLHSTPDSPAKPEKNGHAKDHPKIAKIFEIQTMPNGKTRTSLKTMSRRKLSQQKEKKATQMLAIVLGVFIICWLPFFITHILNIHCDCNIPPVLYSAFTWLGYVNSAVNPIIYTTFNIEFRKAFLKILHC
Method in brief: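 HEK293 cells stably expressing human DRD2, pre-treated with PDE inhibitor Ro20-1724 (0.1 mM final) and compound 10 min at room temperature, then stimulated with NKH477 (200nM […]) for 30 min. cAMP read by HTRF (665/620 nm).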

[17] = biological target: D(2) dopamine receptor (Homo sapiens) (UniProt P14416); experiment: Dopamine D2 receptor (DRD2) small molecule antagonists, cell-based qHTS assay (AID 1963595; active = well fitted inhibition curve with a large enough effect in the signal ratio in the repeat runs, with a control signal flat; the % refers to the signal ratio)
Method in brief: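 HEK293 cells stably expressing DRD2, preincubated with 0.1 mM Ro20-1724 and compounds 10 min, were stimulated with 200 nM NKH477 plus 12 nM quinpirole for 30 min at room temperature; cAMP measured by HTRF (665/620 nm).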

[18] = biological target: Muscarinic acetylcholine receptor M1 (Homo sapiens) (UniProt P11229); experiment: Cholinergic receptor muscarinic 1 (CHRM1) small molecule antagonists, cell-based qHTS assay (AID 1963588); note: nearly all actives have a fitted effect of over 40% in size
Method in brief: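 Compounds were tested at 15 concentrations in three independent runs. Dye-loaded CHRM1-CHO cells were exposed 5 min at room temperature before stimulation by acetylcholine added at 50nM. Intracellular calcium was read kinetically on FDSS for 3 min.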

Measured: Potency

C=C(C)C(=O)OCCOP(=O)(O)OCCOC(=O)C(=C)C
not listed: [18]
inactive: all other assays above

CC1(C)CC(O)CC(C)(C)N1[O]
not listed: [11] | [15]
inactive: all other assays above

COc1ccccc1OCC1CNC(=O)O1 (stereo unspecified)
not listed: [15] | [18]
inactive: all other assays above

Cc1ccccc1Br
not listed: [12] | [18]
inactive: all other assays above

Cc1ccccc1OCC(=O)O
not listed: [12] | [18]
inactive: all other assays above

Cc1oc(=O)oc1CN1CCN(c2cc3c(cc2F)c(=O)c(C(=O)O)c2n3C(C)S2)CC1 (stereo unspecified)
not listed: [10] | [12] | [13] | [14] | [15] | [17]
inactive: all other assays above

Nc1cc(N)cc(C(=O)O)c1
not listed: [10] | [13] | [15] | [17]
inactive: all other assays above

CCCCCCCCCCC=O
not listed: [12] | [18]
inactive: all other assays above

CC(C)(COC(=O)c1ccccc1)COC(=O)c1ccccc1
not listed: [15] | [16] | [18]
inactive: all other assays above

NCCc1ccn[nH]1
not listed: [9]
inactive: all other assays above

Cc1ccc2ccc3cccc4ccc1c2c34
not listed: [10] | [12] | [15] | [17]
inactive: all other assays above

O=C(O)C1(C(=O)Nc2ccc(Cl)cc2Cl)CC1
active: [9] 33.4 µM
not listed: [12] | [13] | [15] | [18]
inactive: all other assays above

CC(C)c1ccc2cc(C(C)C)ccc2c1
active: [2] 48.6 µM
not listed: [9]
inactive: all other assays above

Cc1ccc(Nc2c(F)cccc2Cl)c(CC(=O)O)c1
not listed: [9] | [15]
inactive: all other assays above
